This is an account of results in PubChem BioAssay AID651640 (Broad Institute, 2012).

Structures are written as SMILES. Where “and” joins values, the source holds several entries; their conditions need not be identical. Equal values may be shown once. Screen size: about 350,000 compounds; about 6,000 (1.7%) were called active. Roughly 5% stayed inconclusive and do not appear here. Rule as the data show it: active = CPE inhibition above about 20% (passing the limit was not always enough); inconclusive = no clear call, values can overlap the other calls; tested in BHK-21 cells. Many of the other results were omitted from the sample, so actives are more common in it than they were. A structure can be active in one record and inactive in another.

The assay is described as follows: protection of cells from dengue 2 killing – plate reader, single concentration, primary screen (AID 651640).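 Also: 0% = median of neutral control wells and 100% = median of positive control wells.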 Particulars: DENV2-infected cells, cytopathic effect rescue, at 9.99 µM, stronger effect = higher value. On the technique in general: Damage to the host cells serves as the signal in cytopathic effect assays.
For the compound `Cc1[nH]c2ccccc2c1CC(=O)Nc1ccc(Nc2cccnc2)c(-c2cccc(Cl)c2)c1`, the CPE inhibition is -3.53% (inactive).

Turning to `CCCC(=O)Nc1ccc2c(c1)OC[C@H](C)N(C(=O)CC)C[C@H](C)[C@@H](OC)CN(C)C2=O`, the CPE inhibition was 25.3% (active).

Turning to `COc1ccc2c3c([nH]c2c1)[C@@H](CO)N(Cc1nccs1)CC31CCN(C(=O)C2CCCC2)CC1`, the CPE inhibition is -11.8% (inactive).

Turning to `Cc1noc(C)c1NC(=O)Nc1ccc2c(c1)C(=O)N([C@H](C)CO)C[C@H](C)[C@@H](CN(C)S(=O)(=O)c1cn(C)cn1)O2`, the CPE inhibition is 8.16% (inactive) and 22.2% (active).

As for `COc1ccc2c3c([nH]c2c1)[C@@H](CO)N(C(=O)C1CC1)CC31CCN(Cc2nccs2)CC1`, the CPE inhibition was 25.2% (active).

For `CO[C@@H]1CN(C)C(=O)c2cc(NC(=O)C3CCCC3)ccc2OC[C@H](C)N(C)C[C@@H]1C`, the CPE inhibition was 4.63% (inactive).

Consider `COCCN(C[C@H]1[C@H](c2ccccc2)[C@@H](CO)N1C(C)=O)C(=O)c1cccnc1`, for which the CPE inhibition was -2.67% (inactive).

Consider `O=C(c1cccc(F)c1)N1C[C@H]2[C@@H](c3ccccc31)[C@@H](CO)N2C(=O)Cc1ccccc1`, for which the CPE inhibition is -5.94% (inactive).

For `COc1ccc(OC)c(C(C)NC(=S)Nc2ccc(S(=O)(=O)Nc3ncccn3)cc2)c1` (stereo not drawn), the CPE inhibition was 49.8% (active).

With `CCCC(=O)Nc1ccc2c(c1)C(=O)N(C)C[C@@H](OC)[C@H](C)CN(C(C)=O)[C@H](C)CO2`, the CPE inhibition was 4.44% (inactive).

Regarding `O=C(NCc1ccccc1)C1=C[C@@H](C2CCCCC2)C[C@@H](OCc2ccc(CO)cc2)O1`, the CPE inhibition is -6.36% (inactive) and 1.63% (inactive).

Turning to `C[C@H]1CN([C@@H](C)CO)C(=O)c2cccc(NC(=O)C3CCOCC3)c2O[C@H]1CN(C)S(C)(=O)=O`, the CPE inhibition was 12.7% (inactive).

Regarding `C[C@@H]1CN([C@@H](C)CO)C(=O)c2cc(NC(=O)CCN3CCOCC3)ccc2O[C@H]1CN(C)C(=O)NC1CCCCC1`, the CPE inhibition was -3.33% (inactive).

As to `COc1cccc(-c2ccc(C3[C@H]4CNC[C@@H]3N4C(=O)Nc3ccc(F)cc3)cc2)c1` (stereo partly drawn), the CPE inhibition was -1.4% (inactive) and 18.6% (inactive).

Regarding `O=C(O)/C=C/c1cn(-c2ccccc2)nc1-c1cccs1`, the CPE inhibition is 21.7% (active).

In the case of `COc1ccc2c3c(n(C)c2c1)[C@H](CO)N(C(=O)C1CCCC1)CC31CCN(C(=O)c2ccncc2)CC1`, the CPE inhibition was 4.15% (inactive).

Turning to `CO[C@@H]1CN(C)C(=O)c2ccc(NC(=O)C3CC3)cc2OC[C@@H](C)N(CC2CCOCC2)C[C@H]1C`, the CPE inhibition was 0.64% (inactive).

Take `Cc1cccc(NC(=O)COC(=O)CCc2ccccc2)c1C`: the CPE inhibition was 0.193% (inactive).

For the compound `Cc1ccc(S(=O)(=O)N(C)C[C@H]2OCCCC[C@@H](C)Oc3ccc(NC(=O)NC4CCCCC4)cc3C(=O)N([C@H](C)CO)C[C@@H]2C)cc1`, the CPE inhibition is 0.877% (inactive).

For the compound `CCCNC(=O)N1CCC2(CC1)CN(Cc1ccccc1)[C@H](CO)c1[nH]c3cc(OC)ccc3c12`, the CPE inhibition was 8.24% (inactive).

For the compound `CN1OC[C@@H]2CN(C(=O)c3cccc4ccccc34)[C@H](c3ccc(N4CCCCC4)cc3)C[C@@H]21`, the CPE inhibition was 1.89% (inactive).

`O=C(Nc1nccs1)[C@@H]1[C@@H](CO)[C@@H]2Cn3c(ccc(-c4cccnc4)c3=O)[C@@H]2N1CC1CC1`: the CPE inhibition is -4.43% (inactive).

On to `CN(Cc1cccc2ncccc12)C(=O)CC1C(=O)NCCN1Cc1ccc(F)cc1` (stereo not drawn), for which the CPE inhibition is 2.99% (inactive).

`O=C(c1ccccn1)N1CC2(C1)[C@@H](c1ccccc1)[C@@H](CO)N2C(=O)C1CCCCC1`: the CPE inhibition is 4.48% (inactive).

For `COc1ccc(C[C@H]2CN3C(=NC[C@H]3C)N2CCNC(=O)CCC2CCCCC2)cc1`, the CPE inhibition is -4.48% (inactive).

Consider `C[C@@H]1CCCCO[C@H](CN(C)C(=O)NC2CCCCC2)[C@H](C)CN([C@H](C)CO)C(=O)c2cc(NC(=O)Nc3ccc(F)cc3)ccc2O1`, for which the CPE inhibition was -5.97% (inactive).

For the compound `N[C@@H]1CC[C@H](CCn2cc(C3CC3)nn2)O[C@@H]1CO`, the CPE inhibition is -2.16% (inactive).

`CCCC#Cc1ccc([C@@H]2[C@@H](C#N)N(C(=O)C3CCCC3)[C@@H]2CO)cc1`: the CPE inhibition is -5.75% (inactive).

For the compound `COc1ccc(/C=C/C(=O)OCC(=O)NCc2cccs2)cc1OC`, the CPE inhibition was -0.984% (inactive).

On to `O=C(NCC[C@H]1CC[C@@H](NC(=O)c2ccncc2)[C@@H](CO)O1)Nc1ccc(Cl)cc1`, for which the CPE inhibition is 3.84% (inactive).

Consider `Cc1noc(C)c1S(=O)(=O)N(C)C[C@@H]1OCCCC[C@H](C)Oc2ccc(NC(=O)Nc3ccc4c(c3)OCO4)cc2C(=O)N([C@H](C)CO)C[C@@H]1C`, for which the CPE inhibition was -3.84% (inactive).

As for `CCCNC(=O)N1CC2(C1)CN(Cc1cccc(F)c1)[C@@H](CO)c1[nH]c3cc(OC)ccc3c12`, the CPE inhibition was 136% (active).

`COc1ccc2c3c(n(C)c2c1)[C@@H](CO)N(CC1CC1)CC31CN(C(=O)Nc2c(C)noc2C)C1`: the CPE inhibition is 7.58% (inactive).

Turning to `COc1ccc(-c2ccc(C3[C@@H]4CN(S(=O)(=O)c5cn(C)cn5)C[C@H]3N4)cc2)cc1` (stereo partly drawn), the CPE inhibition is 1.06% (inactive).

Take `Cc1ccc(CCN2CC(C(=O)NCCc3ccccc3)CC2=O)cc1` (stereo not drawn): the CPE inhibition was 34.2% (active).

In the case of `Cc1noc(C)c1S(=O)(=O)Nc1ccc2c(c1)C(=O)N([C@@H](C)CO)C[C@H](C)[C@H](CN(C)CC1CCCCC1)OCCCC[C@H](C)O2`, the CPE inhibition is -11.5% (inactive).

Regarding `C[C@@H]1CN([C@H](C)CO)C(=O)c2cc(C#CCC3CCCC3)cnc2O[C@H]1CN(C)C(=O)c1cnccn1`, the CPE inhibition was 4.48% (inactive).

For `Cc1noc(C)c1NC(=O)Nc1ccc2c(c1)CC(=O)N([C@H](C)CO)C[C@@H](C)[C@H](CN(C)S(=O)(=O)c1cccs1)O2`, the CPE inhibition is 5.9% (inactive).

Consider `CCNC(=O)C[C@@H]1CC[C@@H]2[C@H](COc3ccc(NC(=O)Nc4cccc(C)c4)cc3C(=O)N2C)O1`, for which the CPE inhibition is -13.2% (inactive).

As for `CCCN1C[C@@H](C)[C@@H](OC)CN(C)C(=O)c2ccc(NS(C)(=O)=O)cc2OC[C@@H]1C`, the CPE inhibition was -1.47% (inactive).

For the compound `O=C(C1CCCCC1)N1[C@H](CO)[C@@H](c2ccccc2)C12CN(Cc1cccc(Cl)c1)C2`, the CPE inhibition is 27.1% (active).

Consider `COCC(=O)Nc1ccc2c(c1)OC[C@@H](C)N(C(=O)c1cnccn1)C[C@H](C)[C@H](OC)CN(C)C2=O`, for which the CPE inhibition was -10.2% (inactive).

On to `COC(=O)[C@]12C[C@H](CC(=O)NCCCCc3ccccc3)C(=O)N(Cc3ccc4c(c3)OCO4)C1=C[C@H](C(C)(C)C)O[C@@H]2C`, for which the CPE inhibition was 1.32% (inactive).
